From PubChem BioAssay (NCATS)
A number with no mark means an inactive call. Results filed as inconclusive are left out. Calls of active or inactive are those of the source. Unless noted, the call rests on the fitted dose curve; in most records, active means well fitted curve in the direction sought with a large enough effect; inconclusive means small, poorly fitted or top-dose-only effect, or another doubt; inactive means no such curve, though single readings can be large; an effect the other way counts as inactive or inconclusive.

How the values were obtained:
[1] = biological target: Lysosomal acid glucosylceramidase (Homo sapiens) (UniProt P04062); test: Glucocerebrosidase-p2 (AID 348; in the data active means potency below about 10 µM; further: potency means the concentration at half of the fitted maximal effect); details: purified GBA, blue fluorogenic substrate, 40 min
Lysosomal acid glucosylceramidase (Homo sapiens), sequence (P04062 whole entry, looked up): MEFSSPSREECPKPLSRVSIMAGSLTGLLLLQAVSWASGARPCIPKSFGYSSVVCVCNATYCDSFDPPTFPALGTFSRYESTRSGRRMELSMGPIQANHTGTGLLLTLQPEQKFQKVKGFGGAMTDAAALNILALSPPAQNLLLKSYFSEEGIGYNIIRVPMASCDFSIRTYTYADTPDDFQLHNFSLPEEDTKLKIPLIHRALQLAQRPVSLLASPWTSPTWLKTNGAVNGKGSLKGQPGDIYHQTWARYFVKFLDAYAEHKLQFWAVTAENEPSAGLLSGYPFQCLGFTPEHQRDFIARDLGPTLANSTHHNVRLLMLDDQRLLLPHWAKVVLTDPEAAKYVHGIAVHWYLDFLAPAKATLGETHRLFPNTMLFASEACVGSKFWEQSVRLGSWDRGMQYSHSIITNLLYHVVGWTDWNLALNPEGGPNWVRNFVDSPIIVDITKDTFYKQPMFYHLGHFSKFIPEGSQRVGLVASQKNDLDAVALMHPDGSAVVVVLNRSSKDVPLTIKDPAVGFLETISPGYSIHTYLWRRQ
In short: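 Normal human glucocerebrosidase (0.2 nM) with blue fluorogenic substrate (80 uM final) in citrate/phosphate pH 5.9 with 10mM sodium taurocholate, 0.01% tween-20; 40 min RT, NaOH/glycine stop; fluorescence Ex 365/Em 440; AC50 from a titration from 0.6 nM upwards.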

[2] = AP1 Signaling Pathway (AID 357; active means well fitted curve in either direction with a large enough effect, not every such curve was filed as active; further: on the % scale 0 is the no-effect control and ±100 the full control effect); details: ME-180 AP-1-bla reporter, EGF-induced, beta-lactamase ratio, 5 h; at 7.69 µM (top of the series) unless noted
In short: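 ME-180 cells with beta-lactamase reporter under AP-1 response element, stimulated with EC50 EGF; compounds tested in titration series, 5 h at 37 °C. CCF4 substrate added 2.5 h at room temperature; 460/530 nm emission ratio gave %activity and AC50.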

[3] = biological target: Cytochrome P450 1A2 (Homo sapiens) (UniProt P05177); test: p450-cyp1a2 (AID 410; calls by dose curve; further: potency means the concentration at half of the fitted maximal effect)
Cytochrome P450 1A2 (Homo sapiens), sequence (P05177 whole entry, looked up): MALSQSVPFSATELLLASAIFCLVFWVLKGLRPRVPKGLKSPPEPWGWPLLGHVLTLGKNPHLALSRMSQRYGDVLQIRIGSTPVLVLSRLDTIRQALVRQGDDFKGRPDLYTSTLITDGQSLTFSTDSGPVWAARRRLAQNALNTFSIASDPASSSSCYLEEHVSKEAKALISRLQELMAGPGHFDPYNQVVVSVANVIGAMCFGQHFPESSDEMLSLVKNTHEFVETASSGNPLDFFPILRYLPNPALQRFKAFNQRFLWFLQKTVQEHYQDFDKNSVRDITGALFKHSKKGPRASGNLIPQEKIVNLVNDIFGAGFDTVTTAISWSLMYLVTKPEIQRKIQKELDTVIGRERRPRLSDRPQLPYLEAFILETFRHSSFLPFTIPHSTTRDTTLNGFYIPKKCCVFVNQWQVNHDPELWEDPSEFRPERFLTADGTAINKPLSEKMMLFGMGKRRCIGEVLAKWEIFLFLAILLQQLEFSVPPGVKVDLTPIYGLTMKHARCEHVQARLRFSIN
In short: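 Read-out is luminescence from luciferin produced by CYP1A2 demethylation of Luciferin-ME (100uM, at Km). Detection reagent stopped the 60 min NADPH-dependent reaction; signals were normalized to 57 uM furafylline.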

[4] = NFAT Signaling Pathway (AID 444; active means well fitted curve in either direction with a large enough effect, not every such curve was filed as active;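 further: carbachol stimulus at about its EC50 of 1 µM final; on the % scale 0 is the no-effect control and ±100 the full control effect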); details: Jurkat NFAT-bla M1, carbachol, beta-lactamase ratio, 5 h; at 7.69 µM (top of the series) unless noted
In short: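 Jurkat cells carrying an NFAT-driven β-lactamase reporter and co-transfected muscarinic M1 receptor were treated with compound plus carbachol (1 uM final, an EC50 level) for 5 h at 37 °C. CCF4 loading followed for 1 h at RT; 460/530 nm ratio gave %activity.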

[5] = Stat Signaling Pathway (AID 446; active means well fitted curve in either direction with a large enough effect, not every such curve was filed as active;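 further: ME-180 cervical cancer cells given 40 pM IL-6 alongside compound; SIE-controlled beta-lactamase reporter measured as 460/530 nm FRET emission ratio; on the % scale 0 is the no-effect control and ±100 the full control effect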); details: ME-180 SIE beta-lactamase reporter, IL-6 stimulated, 5 h; at 7.69 µM (top of the series) unless noted
In short: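 Overnight-plated ME-180 cells bearing a STAT Inducible Element beta-lactamase reporter; 5 h co-exposure to compound and 40 pM IL-6; values normalized to 300 pM IL-6 and 125 nM JAK inhibitor controls.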

[6] = biological target: Glucocorticoid receptor (Homo sapiens) (UniProt P04150); test: GR-GFP Redistribution (AID 450;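 active means compounds whose dose series gives a full or clear partial fitted curve of increased nuclear translocation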; further: potency means the concentration at half of the fitted maximal effect); details: U2OS GR-GFP nuclear translocation, laser cytometry, 2 h
Glucocorticoid receptor (Homo sapiens), sequence (P04150 whole entry, looked up, the tested form may be a part): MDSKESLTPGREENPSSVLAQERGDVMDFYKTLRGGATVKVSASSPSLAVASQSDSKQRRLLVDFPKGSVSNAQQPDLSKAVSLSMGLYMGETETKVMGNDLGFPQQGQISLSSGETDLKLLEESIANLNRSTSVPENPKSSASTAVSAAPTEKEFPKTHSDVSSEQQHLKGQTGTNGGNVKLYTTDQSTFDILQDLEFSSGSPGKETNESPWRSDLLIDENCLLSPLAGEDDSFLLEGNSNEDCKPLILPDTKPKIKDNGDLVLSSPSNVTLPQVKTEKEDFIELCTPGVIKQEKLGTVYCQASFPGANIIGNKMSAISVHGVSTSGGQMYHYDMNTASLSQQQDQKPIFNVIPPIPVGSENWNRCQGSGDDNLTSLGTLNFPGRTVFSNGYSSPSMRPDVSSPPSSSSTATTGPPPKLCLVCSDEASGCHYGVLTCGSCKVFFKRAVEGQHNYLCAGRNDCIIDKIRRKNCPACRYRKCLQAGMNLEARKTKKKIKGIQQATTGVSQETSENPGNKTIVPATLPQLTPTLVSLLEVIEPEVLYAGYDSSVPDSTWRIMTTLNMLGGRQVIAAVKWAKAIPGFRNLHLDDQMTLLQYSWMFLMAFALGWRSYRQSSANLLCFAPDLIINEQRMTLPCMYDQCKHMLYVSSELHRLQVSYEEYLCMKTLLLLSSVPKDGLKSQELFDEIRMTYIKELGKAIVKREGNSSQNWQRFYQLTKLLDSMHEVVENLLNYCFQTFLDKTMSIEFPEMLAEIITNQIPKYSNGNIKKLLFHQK

[7] = biological target: Glucocorticoid receptor (Homo sapiens) (UniProt P04150); test: GR-EFC Redistribution (AID 451; calls by dose curve; further: potency means the concentration at half of the fitted maximal effect); details: CHO-K1 GR-EFC translocation, beta-gal luminescence, 2 h
In short: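 CHO-K1 cells stably expressing nuclear-localized β-gal enzyme acceptor and GR fused C-terminally to the enzyme donor fragment; ligand-driven nuclear translocation restores β-gal by complementation. Compounds titrated up to 46 uM final, 2 h at 37 °C; luminescence read.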

[8] = biological target: Mitogen-activated protein kinase 10 (Mus musculus) (UniProt Q61831); test: JNK3 AlphaScreen Assay (AID 530; active means well fitted curve in either direction with a large enough effect, not every such curve was filed as active;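 further: kinase came from lysate of stimulated human HepG2 cells; signal reports phosphorylation of biotinylated GST-cJun 1-79 at Ser73 with 10 µM ATP; on the % scale 0 is the no-effect control and ±100 the full control effect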)
In short: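 Biotinylated GST-cJun(1-79) served as substrate for JNK3 in HepG2 lysates stimulated with IL-1beta and TNF-alpha. ATP was 10 uM final, pH 7.6. Ser73 phosphorylation was quantified by AlphaScreen (680 nm excitation).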

[9] = biological target: Cytochrome P450 3A4 (Homo sapiens) (UniProt P08684); test: qHTS Assay for Inhibitors and Substrates of Cytochrome P450 3A4 (AID 884); further: potency means the concentration at half of the fitted maximal effect; nearly all actives have a fitted effect of over 50% in size
Cytochrome P450 3A4 (Homo sapiens), sequence (P08684 whole entry, looked up): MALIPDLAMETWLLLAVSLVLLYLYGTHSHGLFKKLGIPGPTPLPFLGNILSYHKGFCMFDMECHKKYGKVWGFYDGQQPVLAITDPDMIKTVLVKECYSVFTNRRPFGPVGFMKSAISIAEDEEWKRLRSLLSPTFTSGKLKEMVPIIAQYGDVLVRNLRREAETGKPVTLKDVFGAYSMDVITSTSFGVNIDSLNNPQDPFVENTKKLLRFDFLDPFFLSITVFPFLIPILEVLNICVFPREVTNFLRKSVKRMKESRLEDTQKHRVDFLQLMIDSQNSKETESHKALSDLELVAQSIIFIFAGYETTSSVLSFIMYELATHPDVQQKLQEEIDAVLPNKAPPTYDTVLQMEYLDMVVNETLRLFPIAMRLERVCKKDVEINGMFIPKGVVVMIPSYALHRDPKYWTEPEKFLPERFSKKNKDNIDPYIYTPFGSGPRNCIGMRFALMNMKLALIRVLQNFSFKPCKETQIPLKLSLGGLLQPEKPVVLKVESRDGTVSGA
In short: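 Luminescent readout of luciferin produced by CYP3A4 (20 nM) dealkylation of Luciferin-PPXE, 25 uM (its KM). NADPH-driven reaction ran 60 min at RT after 10 min compound preincubation; data scaled to 57 uM ketoconazole as 100% inhibition.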

[10] = biological target: Cytochrome P450 3A4 (Homo sapiens) (UniProt P08684); test: qHTS Assay for Activators of Cytochrome P450 3A4 (AID 885); further: nearly all actives have a fitted effect of over 65% in size
In short: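 Using 20nM recombinant human CYP3A4 in potassium phosphate (200mM), substrate Luciferin-PPXE at 25uM, luminescent luciferin detection followed a 60-min RT NADPH reaction; data scaled to 57 uM ketoconazole.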

[11] = biological target: Dual specificity protein kinase CLK4 (Homo sapiens) (UniProt Q9HAZ1); test: qHTS Assay for Inhibitors of CDC-like Kinase 4 (Kinase-Glo Assay) (AID 1770); further: nearly all actives have a fitted effect of over 65% in size; further: potency means the concentration at half of the fitted maximal effect
Dual specificity protein kinase CLK4 (Homo sapiens), sequence (Q9HAZ1 whole entry, looked up): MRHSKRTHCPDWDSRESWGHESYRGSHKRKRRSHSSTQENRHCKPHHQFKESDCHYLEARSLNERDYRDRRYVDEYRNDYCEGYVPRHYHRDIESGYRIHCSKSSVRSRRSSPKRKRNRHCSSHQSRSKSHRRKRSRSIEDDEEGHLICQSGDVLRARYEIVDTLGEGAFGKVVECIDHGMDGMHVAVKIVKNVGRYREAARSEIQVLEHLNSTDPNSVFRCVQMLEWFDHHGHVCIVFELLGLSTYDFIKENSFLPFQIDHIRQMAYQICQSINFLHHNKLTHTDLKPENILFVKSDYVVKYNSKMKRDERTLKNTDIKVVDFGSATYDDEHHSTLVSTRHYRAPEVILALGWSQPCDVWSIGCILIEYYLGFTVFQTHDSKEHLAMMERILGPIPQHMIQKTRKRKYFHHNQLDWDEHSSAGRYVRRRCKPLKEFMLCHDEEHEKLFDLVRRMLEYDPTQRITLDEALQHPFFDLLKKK
In short: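 25 nM Clk4 with 100 uM RS repeat peptide and 1 uM ATP (final) in Tris pH7.5, 10 mM MgCl2, 4.5 h at room temperature. Remaining ATP measured by Kinase-Glo luciferase luminescence.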

[12] = biological target: Dual specificity protein kinase CLK4 (Homo sapiens) (UniProt Q9HAZ1); test: qHTS Assay for Inhibitors of CDC-like Kinase 4 (ADP-Glo Assay) (AID 1771); further: nearly all actives have a fitted effect of over 70% in size; further: potency means the concentration at half of the fitted maximal effect
In short: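 In this ADP-Glo format, 1 uM ATP and 100 uM RS peptide served as substrates for 25 nM Clk4 in Mg2+/EGTA/DTT/Triton buffer; reactions ran 1 hr at room temperature before luminescent ADP quantification.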

[13] = biological target: Ubiquitin carboxyl-terminal hydrolase 1 (Homo sapiens) (UniProt O94782); test: Inhibitors of USP1/UAF1: Pilot qHTS (AID 504865); further: nearly all actives have a fitted effect of over 35% in size; further: potency means the concentration at half of the fitted maximal effect
Ubiquitin carboxyl-terminal hydrolase 1 (Homo sapiens), sequence (O94782 whole entry, looked up): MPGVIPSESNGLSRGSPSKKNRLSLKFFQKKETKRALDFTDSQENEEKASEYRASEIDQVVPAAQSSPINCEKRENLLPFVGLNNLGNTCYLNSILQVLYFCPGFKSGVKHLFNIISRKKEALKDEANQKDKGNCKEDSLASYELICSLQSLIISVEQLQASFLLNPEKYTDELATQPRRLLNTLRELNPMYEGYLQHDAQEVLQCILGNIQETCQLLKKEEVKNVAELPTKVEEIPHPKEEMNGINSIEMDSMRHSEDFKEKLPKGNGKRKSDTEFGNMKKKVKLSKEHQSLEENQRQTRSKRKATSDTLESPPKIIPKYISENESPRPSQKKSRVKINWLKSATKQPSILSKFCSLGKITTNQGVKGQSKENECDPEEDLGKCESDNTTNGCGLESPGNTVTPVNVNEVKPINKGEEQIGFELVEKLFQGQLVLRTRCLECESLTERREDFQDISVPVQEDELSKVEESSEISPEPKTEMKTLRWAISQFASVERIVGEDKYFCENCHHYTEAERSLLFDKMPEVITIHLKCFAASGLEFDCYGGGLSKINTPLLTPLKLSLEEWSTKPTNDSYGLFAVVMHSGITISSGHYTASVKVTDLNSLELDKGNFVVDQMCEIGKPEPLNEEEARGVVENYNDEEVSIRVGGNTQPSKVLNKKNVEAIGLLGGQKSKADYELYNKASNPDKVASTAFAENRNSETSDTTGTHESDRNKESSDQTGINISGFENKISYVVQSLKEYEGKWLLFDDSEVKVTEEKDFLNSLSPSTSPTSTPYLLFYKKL
In short: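 USP1/UAF1 complex at 1 nM preincubated 15 min at room temperature with compound, then Ub-Rho substrate added at 150 nM final. Fluorescence (480/540 nm) read kinetically in 50 mM HEPES pH 7.8, 0.5 mM EDTA, 1 mM TCEP, 0.1 mg/ml BSA, 0.01% Tween-20.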

[14] = Primary qHTS for small molecule stabilizers of the endoplasmic reticulum resident proteome: Secreted ER Calcium Modulated Protein (SERCaMP) assay (AID 1508630); further: on the % scale 0 is the no-effect control and ±100 the full control effect
In short: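 The SH-SY5Y reporter protocol was run at 3 concentrations up to 38.3 uM (primary) or 11 concentrations (follow-up): 16 h compound, 100 nM thapsigargin for 4 h, then extracellular luciferase luminescence.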

[15] = biological target: 3',5'-cyclic-AMP phosphodiesterase 4B (Homo sapiens) (UniProt Q07343); test: qHTS Assay for Inhibitors of PDE-IV (AID 607; active means well fitted activation curve with a large enough effect in the main read-out, with a control signal flat, not every such curve was filed as active; further: % of control where 0% means no effect)
3',5'-cyclic-AMP phosphodiesterase 4B (Homo sapiens), sequence (Q07343 whole entry, looked up): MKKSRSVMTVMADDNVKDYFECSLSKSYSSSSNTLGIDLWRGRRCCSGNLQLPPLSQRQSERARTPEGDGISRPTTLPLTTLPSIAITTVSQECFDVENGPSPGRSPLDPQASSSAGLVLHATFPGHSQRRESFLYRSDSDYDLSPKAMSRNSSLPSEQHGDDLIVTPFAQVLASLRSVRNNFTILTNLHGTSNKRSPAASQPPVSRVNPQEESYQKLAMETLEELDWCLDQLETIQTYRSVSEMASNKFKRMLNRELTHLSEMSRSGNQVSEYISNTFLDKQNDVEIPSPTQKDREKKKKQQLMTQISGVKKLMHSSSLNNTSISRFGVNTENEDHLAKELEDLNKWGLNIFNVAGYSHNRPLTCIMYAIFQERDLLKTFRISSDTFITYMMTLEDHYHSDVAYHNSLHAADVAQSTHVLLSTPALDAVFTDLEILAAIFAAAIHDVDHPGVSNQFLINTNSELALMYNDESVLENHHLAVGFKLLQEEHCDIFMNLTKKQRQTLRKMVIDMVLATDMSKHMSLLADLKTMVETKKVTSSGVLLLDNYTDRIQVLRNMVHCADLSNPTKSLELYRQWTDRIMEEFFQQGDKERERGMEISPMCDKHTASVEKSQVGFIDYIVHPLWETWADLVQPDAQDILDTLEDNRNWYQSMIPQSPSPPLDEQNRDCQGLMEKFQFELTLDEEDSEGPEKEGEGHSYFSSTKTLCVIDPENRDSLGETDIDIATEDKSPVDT
In short: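 Live HEK293 cells with a modified cyclic nucleotide-gated (CNG) channel report intracellular cAMP via membrane-potential dye fluorescence (ex 535/em 590 nm). Endogenous PDE-IV was targeted. Compounds were tested at up to 22.9 uM final; RO 20-1724 100 uM served as control.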

[16] = biological target: Cytochrome P450 2C9 (Homo sapiens) (UniProt P11712); test: qHTS Assay for Inhibitors and Substrates of Cytochrome P450 2C9 (AID 883); further: on the % scale 0 is the no-effect control and ±100 the full control effect; nearly all actives have a fitted effect of over 60% in size
In short: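 Human CYP2C9 (10nM) hydroxylated Luciferin-H (100uM, at its KM) to luciferin in 25mM KPO4. Compound was preincubated 10 min at 37C, then NADPH regeneration started a 60 min reaction at 37C. Luminescence was read after detection reagent, normalized to 57uM sulphaphenazole.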

[17] = biological target: Cytochrome P450 2D6 (Homo sapiens) (UniProt P10635); test: qHTS Assay for Inhibitors and Substrates of Cytochrome P450 2D6 (AID 891); further: potency means the concentration at half of the fitted maximal effect; nearly all actives have a fitted effect of over 60% in size
Cytochrome P450 2D6 (Homo sapiens), sequence (P10635 whole entry, looked up): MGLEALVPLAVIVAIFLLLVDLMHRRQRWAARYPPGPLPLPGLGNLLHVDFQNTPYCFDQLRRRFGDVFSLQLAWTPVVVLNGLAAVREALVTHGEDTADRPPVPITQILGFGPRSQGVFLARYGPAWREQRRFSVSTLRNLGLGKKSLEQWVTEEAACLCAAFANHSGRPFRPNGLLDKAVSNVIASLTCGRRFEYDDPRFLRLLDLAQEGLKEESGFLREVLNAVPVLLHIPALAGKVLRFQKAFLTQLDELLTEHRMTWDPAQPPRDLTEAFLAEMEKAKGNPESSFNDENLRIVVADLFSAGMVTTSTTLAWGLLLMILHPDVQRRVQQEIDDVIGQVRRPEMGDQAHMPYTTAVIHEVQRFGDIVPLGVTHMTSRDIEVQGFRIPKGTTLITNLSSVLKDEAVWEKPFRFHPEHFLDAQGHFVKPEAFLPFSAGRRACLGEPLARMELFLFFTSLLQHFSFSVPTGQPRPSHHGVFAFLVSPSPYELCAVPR
In short: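 Luminescent read-out of luciferin formed by 5 nM human CYP2D6 demethylating 30 uM Luciferin-ME EGE (Km level) over 60 min at room temperature after NADPH regeneration addition. Data normalized to full inhibition by 1.43 uM quinidine.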

[18] = qHTS Assay for Identification of Small Molecule Agonists for Hypoxia Response Element Signaling Pathway (AID 914; active means well fitted activation curve with a large enough effect in the signal ratio, with a control signal flat, not every such curve was filed as active; the % refers to the signal ratio; further: % of control where 0% means no effect); details: ME-180 HRE-bla reporter, beta-lactamase ratio, CoCl2, 17 h; activation: hits give high values
In short: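 ME-180 cells carrying an HRE-driven beta-lactamase reporter were treated with compounds in a titration series plus an EC50 level of CoCl2 for 17 h at 37 degrees Celsius; CCF4 readout as the 460nm/530nm ratio gave AC50 values.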

For `COc1cccc(-c2nc(NCc3cccs3)c3ccccc3n2)c1`, the Potency [1] was greater than 11.4 µM, the activity change, negative = inhibition [2] was 9.31% and the Potency [3] was 0.316 µM (active). For the same molecule, the activity change, negative = inhibition [4] was -22.6%, the activity, negative = inhibition [5] was -12.6% and the Potency [6] was greater than 46 µM. The Potency [7] was greater than 46 µM, the Potency [8] was “inactive” and the Potency [9] was 3.16 µM (active). The Potency [10] was “inactive”, the Potency [11] was 17.8 µM (active) and the Potency [12] was 15.8 µM (active). For the same molecule, the Potency [13] was 20 µM (active) and the outcome [14] was “inactive”.

For `CN1CCN(c2ccnc(-c3cccnc3)n2)CC1`, the Potency [1] was greater than 11.4 µM, the activity change, negative = inhibition [2] was -0.185% and the activity change, negative = inhibition [4] was 0.489%. It also gave an activity, negative = inhibition [5] of 12.4%, a Potency [6] greater than 46 µM and a Potency [7] greater than 46 µM. For the same molecule, the Potency [8] was “inactive”, the Potency [15] was “inactive” and the Potency [11] was 25.1 µM (active). For the same molecule, the Potency [12] was 15.8 µM (active), the Potency [13] was “inactive” and the outcome [14] was “inactive”.

For `O=c1c(-c2cc(F)cc(F)c2)nc2cnc(N3CCOCC3)nc2n1CCc1ccccc1`, the Potency [1] was greater than 11.4 µM, the activity change, negative = inhibition [2] was 29.6% and the Potency [3] was 2.51 µM (active). For the same molecule, the Potency [6] was greater than 9.22 µM, the Potency [7] was greater than 46 µM and the Potency [8] was “inactive”. For the same molecule, the Potency [15] was “inactive”, the Potency [11] was “inactive” and the Potency [12] was “inactive”. For the same molecule, the Potency [13] was “inactive” and the outcome [14] was “inactive”.

With `CC(=O)NCCNc1nc(-c2ccccc2C)nc2ccccc12` the Potency [1] was greater than 11.4 µM, the activity change, negative = inhibition [2] was 7.34% and the Potency [3] was 6.31 µM (active). The activity change, negative = inhibition [4] was -9.21%, the activity, negative = inhibition [5] was 7.37% and the Potency [6] was greater than 46 µM. The Potency [7] was greater than 46 µM, the Potency [8] was “inactive” and the activity change, negative = inhibition [16] was 46.4% [at 2.29 µM]. The Potency [9] was 5.01 µM (active), the Potency [10] was “inactive” and the Potency [17] was 5.01 µM (active). The activation [18] was -1%, the Potency [11] was 22.4 µM (active) and the Potency [12] was 15.8 µM (active). The Potency [13] was “inactive” and the outcome [14] was “inactive”.

For `COc1cccc(-c2nc(N(C)Cc3ccco3)c3ccccc3n2)c1`, the Potency [1] was greater than 11.4 µM, the activity change, negative = inhibition [2] was -7.73% and the Potency [3] was 0.316 µM (active). The activity, negative = inhibition [5] was -9.79%, the Potency [6] was greater than 46 µM and the Potency [7] was greater than 46 µM. For the same molecule, the Potency [8] was “inactive”, the Potency [10] was “inactive” and the Potency [17] was 5.01 µM (active). For the same molecule, the Potency [11] was 12.6 µM (active), the Potency [12] was 12.6 µM (active) and the outcome [14] was “inactive”.

With `COc1ccccc1-c1nc(NCc2cccnc2)c2ccccc2n1` the Potency [1] was greater than 11.4 µM, the activity change, negative = inhibition [2] was 10.5% and the Potency [3] was 0.794 µM (active). For the same molecule, the activity change, negative = inhibition [4] was -29.2%, the activity, negative = inhibition [5] was 12.9% and the Potency [6] was greater than 46 µM. For the same molecule, the Potency [7] was greater than 46 µM, the Potency [8] was “inactive” and the Potency [15] was “inactive”. For the same molecule, the Potency [10] was “inactive”, the Potency [11] was “inactive” and the Potency [12] was “inactive”. The outcome [14] was “inactive”.

Molecule `N#Cc1ccccc1-c1ccc2ncnc(NCc3ccccc3)c2c1` has a Potency [1] greater than 11.4 µM, an activity change, negative = inhibition [2] of -20.7% and an activity change, negative = inhibition [4] of 16.5%. The activity, negative = inhibition [5] was 27.7%, the Potency [6] was greater than 46 µM and the Potency [7] was greater than 46 µM. The Potency [8] was “inactive”, the Potency [11] was 5.01 µM (active) and the Potency [12] was 7.94 µM (active). For the same molecule, the outcome [14] was “inactive”.
